PostGolgi yeast = phenotypic screen on post-Golgi transport, primary screen; inhibition, % at 10 µM; post-Golgi transport phenotypic cell assay; 98,000 tested, 0.9% active;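 also: yeast cells grown in 1536-well plates; yeast grown about 18 h at 30C before absorbance read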
CYP2C19 act = human CYP2C19 activators, primary screen, biochemical, luminescence; 96,000 tested, under 10 active; activation factor at 5 µM; recombinant CYP2C19, luciferin-H EGE luminescence; active compounds read high; 0 = fully inhibited enzyme, 1 = untreated enzyme; Cytochrome P450 2C19 (Homo sapiens), P33261;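 active = activation factor of at least 2 at 5 µM in the primary screen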
Target sequence (P33261 whole entry, looked up): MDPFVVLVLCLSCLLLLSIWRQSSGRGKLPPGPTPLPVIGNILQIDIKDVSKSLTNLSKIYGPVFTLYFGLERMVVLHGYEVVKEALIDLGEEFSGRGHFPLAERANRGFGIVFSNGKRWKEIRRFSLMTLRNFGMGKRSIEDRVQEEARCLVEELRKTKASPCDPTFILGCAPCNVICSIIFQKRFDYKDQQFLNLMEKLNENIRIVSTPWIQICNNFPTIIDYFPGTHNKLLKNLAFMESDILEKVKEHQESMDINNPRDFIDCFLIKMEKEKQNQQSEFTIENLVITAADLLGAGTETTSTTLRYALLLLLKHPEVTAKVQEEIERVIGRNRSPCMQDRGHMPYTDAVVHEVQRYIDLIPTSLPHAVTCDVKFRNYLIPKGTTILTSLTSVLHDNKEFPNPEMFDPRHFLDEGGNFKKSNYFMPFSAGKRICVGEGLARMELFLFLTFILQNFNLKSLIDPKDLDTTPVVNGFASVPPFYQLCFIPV
PostGolgi ctrl = growth inhibition of yeast control strain, primary screen, counter-screen for post-Golgi transport modulator project | efflux-deficient yeast background strain, growth absorbance A615, 16 h | inhibition, % at 10 µM | 98,000 tested, 5% active | AID 738, 2007
CYP2C9 inh = blockers of cytochrome P450 2C9 activity – biochemical, luminescence, ADME assay, primary screen; 96,000 tested, 20% active; P11712; inhibition, % at 5 µM; CYP2C9 Supersomes, luciferin-H conversion;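 active = blocking of liver enzyme CYP2C9 beyond about 50% at 5 µM, limit read from the data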
CYP2C19 inh = blockers of cytochrome P450 2C19 activity – biochemical, luminescence, ADME assay, primary screen. CYP2C19 Supersomes, luciferin-H EGE luminescence, 30 min. 96,000 tested, 21% active. inhibition, % at 5 µM. AID 778, 2007;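 active = CYP2C19 inhibition above a set limit at 5 µM in the primary screen, cut at about 50% in these data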
CYP2C9 act = human CYP2C9 activators, primary screen, biochemical, luminescence; Cytochrome P450 2C9 (Homo sapiens), P11712; recombinant CYP2C9, luciferin-H conversion; active compounds read high; factor 1 = untreated enzyme, 0 = blocked; activation factor at 5 µM; 96,000 tested, 1.4% active;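 active = activation factor of 2 or more for CYP2C9 at a 5 µM dose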
Each line names hits and unclear results; the compound was inactive in the other large screens. A selection: hits, their analogues and other compounds. The true share with any hit is near 32%. Rule as the data show it, unless noted: active = inhibition above about 30%; inactive = the rest.

Cc1ccc2c(c1)cc(CN(Cc1ccc3c(c1)OCO3)C(=O)c1ccccc1)c1nnnn12	none
N#Cc1c(N2CCCCC2)nc(N2CCCCC2)c2c1CCN(Cc1ccccc1)C2	CYP2C9 inh 96, CYP2C19 inh 68
CSc1nsc(SCCN2C(=O)c3ccccc3C2=O)n1	CYP2C9 inh 52.3, CYP2C19 inh 80.4
COc1ccc(C2=NOC(C(=O)N3CCCc4ccccc43)C2)cc1 (stereo unspecified)	CYP2C9 act 2.2
Cc1ccc(NC2=NC3(CCCCC3)N=C(N)N2)c(C)c1	none
Cc1cccc(Cn2c(=O)c3c(nc4n3CCN4Cc3ccco3)n(C)c2=O)c1	none (no result: CYP2C19 act, CYP2C9 inh, CYP2C19 inh, CYP2C9 act)
CCOCC(=O)Nc1nc(-c2ccccc2)c(CC)s1	none
CC(=O)Cn1c(CN2CC(C)CC(C)C2)nc2c1c(=O)n(C)c(=O)n2C (stereo unspecified)	none
CCOC(=O)C1CCN(C(=O)CSc2ccccc2)CC1	CYP2C19 inh 64.0
Cc1ccc(C)c(NC(=S)NC(NC(=O)Cc2ccccc2)C(Cl)(Cl)Cl)c1 (stereo unspecified)	CYP2C19 inh 50
O=C(Nc1ccccn1)C1(c2ccccc2)CCCC1	CYP2C9 inh 59, CYP2C19 inh 81
O=C(NCc1ccco1)c1nn2c(C(F)(F)F)cc(-c3cccs3)nc2c1Br	CYP2C9 inh 73.1
CCOc1ccc(C(O)c2nccn2Cc2ccccc2)cc1 (stereo unspecified)	CYP2C19 inh 80
CCC(C)[C@H](N)c1nnc(SCC(=O)Nc2cccc(Cl)c2)o1 (stereo partly specified)	CYP2C9 inh 50.5, CYP2C19 inh 97.1
CCOc1ccc(C(=S)N2CCCC2)cc1	CYP2C19 inh 88.9
Cn1nc(-c2ccc(C(=O)Nc3cccc(Cl)c3)cc2)c2ccccc2c1=O	CYP2C19 inh 50.6
Cc1nn(Cc2ccccc2)c(C)c1NC(=O)CSc1nnc(-c2cc(Cl)ccc2O)n1C	none
C=CCn1c(N)cc(=O)nc1SCC(=O)N1CCN(c2ccc(F)cc2)CC1	none
CCOC(=O)C1CCCN(S(=O)(=O)c2cccs2)C1 (stereo unspecified)	none
Cc1ccccc1N(C(=O)Cn1nnc2ccccc21)C(C(=O)NCc1ccco1)c1ccncc1 (stereo unspecified)	none
Cc1ccc(NC(=O)CSc2n[nH]c(-c3ccncc3)n2)cc1C	CYP2C9 inh 96.7, CYP2C19 inh 62.8
CCOCCn1c(CCCO)nc2ccccc21	none
CCOC(=O)N1CCN(C(=O)c2nc3ccccc3s2)CC1	none
O=C(Nc1ccc(Cl)cc1C(=O)NCCN1CCOCC1)c1ccco1	CYP2C9 inh 68
Cc1cc(C)cc(NC(=O)C2(c3ccccc3)CC2(Cl)Cl)c1 (stereo unspecified)	none
Cc1ccccc1Nc1nc(N)nc(CSc2nnc3sc4ccccc4n23)n1	CYP2C9 act 2.4
O=C(CSc1nc2ccccc2c(=O)[nH]1)c1ccc(O)c(O)c1	CYP2C9 inh 77
COC(=O)c1cn(NC(=O)c2cc(OC)cc(OC)c2)c(=O)c2ccccc12	CYP2C9 inh 78
N#Cc1cn(CC(=O)NCC2CCCO2)c2ccccc12 (stereo unspecified)	none
O=C(CSc1nnc(COc2ccc(Cl)cc2)n1Cc1ccco1)c1ccccc1F	none
Cc1ccc(NC(=O)CSCC(=O)Nc2ncc3c(n2)CC(c2ccco2)CC3=O)cc1 (stereo unspecified)	CYP2C9 inh 62
O=C(CN1CCCCC1)N1CCCc2ccccc21	none
COCCn1c(SCC(N)=O)nc2c(c1=O)SC(C)C2 (stereo unspecified)	none (no result: CYP2C19 act, CYP2C9 inh, CYP2C19 inh, CYP2C9 act)
CCCN(CC1CC1)C(=O)CSc1ncnc2sc(C)c(C)c12	PostGolgi ctrl 37, CYP2C9 inh 53, CYP2C19 inh 92

High-throughput results from PubChem BioAssay.
